DRD3 antagonist: antagonists of human D3 dopamine receptor. D3R cells, DiscoveRx beta-arrestin luminescence, antagonist mode; hits give low values. max response, negative = inhibition, %. actives 2.5% (n = 360,000). AID 652054; in the data active = max response below about -50%; also: % is scaled to controls: 0 for no effect and ±100 for the full control effect
Target sequence (P35462 whole entry, looked up): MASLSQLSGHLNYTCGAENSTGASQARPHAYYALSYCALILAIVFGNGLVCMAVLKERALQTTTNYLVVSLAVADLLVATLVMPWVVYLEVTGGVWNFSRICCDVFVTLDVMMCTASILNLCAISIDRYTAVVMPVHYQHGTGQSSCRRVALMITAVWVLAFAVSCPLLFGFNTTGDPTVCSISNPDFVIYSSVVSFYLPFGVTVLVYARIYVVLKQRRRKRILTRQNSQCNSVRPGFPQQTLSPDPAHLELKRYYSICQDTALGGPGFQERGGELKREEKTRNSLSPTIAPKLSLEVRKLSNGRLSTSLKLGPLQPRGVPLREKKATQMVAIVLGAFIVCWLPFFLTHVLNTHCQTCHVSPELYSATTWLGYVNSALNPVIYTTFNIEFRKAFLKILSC
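Cells plated overnight at 1500 cells/well, then exposed to library compounds with dopamine controls for 90 minutes at 37 degrees C. DiscoveRx reagent added for 30–60 minutes at room temperature; luminescence read, quantitative HTS format.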
D1 PAM: potentiators of human D1 dopamine receptor; HEK293 TREx D1 cells, calcium flux, dopamine EC20 potentiation; P21728; potentiation, % at 10 µM; actives 0.036% (n = 360,000); in the data active = potentiation above about 30%; also: 0% is about no effect
D3 ag: D3 dopamine receptor (human) agonism | actives 0.58% (n = 410,000) | D3R DiscoveRx beta-arrestin cells, luminescence, 90 min | max activation, %; in the data active = max activation above about 30%; also: 0% is about no effect
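Agonist-mode cell screen: cells plated at 1500/well and incubated overnight at 37 °C, then exposed to library compounds for 90 min at 37 °C. Detection reagent was added for 30–60 min at room temperature, and luminescence was read.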
D1 ag: activates the human D1 dopamine receptor | P21728 | HEK293 T-REx D1 cells, calcium flux, agonist mode | activation, % at 2 µM | actives 1% (n = 360,000); in the data active = activation above about 30%; also: 0% is about no effect
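Agonism was scored from calcium flux recorded over 180 s (1 read/s) after pintool compound addition, following a 10-cycle baseline. Cells were inducible force-coupled HEK293 TREx D1, plated overnight at 30 C and loaded with no-wash calcium dye.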
D1 antag: antagonists of human D1 dopamine receptor; P21728; HEK293 TREx D1 cells, calcium flux, dopamine EC80; hits give low values; activity change, negative = inhibition, % at 10 µM; actives 3.2% (n = 360,000); AID 504652; in the data active = activity change below about -30%; also: % is scaled to controls: 0 for no effect and ±100 for the full control effect
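Calcium flux readout: force-coupled, inducible Hek293 Trex D1 line, cells induced overnight at 30 C with tetracycline, dye-loaded 30–90 min at RT. Antagonism scored against EC80 dopamine challenge given 180 s after compound.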
The depositor's hits bear a star; u = inconclusive; x = no result given. Most compounds without a hit are left out; they make up all but 6% or so of the library.

SMILES | DRD3 antagonist | D1 PAM | D3 ag | D1 ag | D1 antag
COc1ccc(NS(=O)(=O)c2cc(N)ccc2N2CCCC2)cc1 | -27 | x | -1 | x | x
COc1ccc(C(=O)NCC(c2ccc(N(C)C)cc2)N2CCCC2)cc1 (configuration not stated) | x | 0 | -18 | 4 | -5
Cc1ccc(NC(=O)N2CCC(n3c(C)nc4cccnc43)CC2)c(Cl)c1 | x | -1 | 1 | 0 | -10
CCOc1ccc(CNC(=O)c2cnc3sc(N4CCOCC4)nn3c2=O)cc1OC | x | -2 | 17 | 1 | 40
COC(=O)c1cc(OC)c(OC)cc1NC(=O)c1ccc2c(c1)CCN2S(=O)(=O)c1ccccc1 | x | -1 | 13 | 3 | 10
Cc1ccc(-n2c(SCC(=O)N3CCOCC3)nc(O)c(Cc3ccccc3)c2=O)cc1 | -5 | -1 | 3 | 5 | -31*
Cc1cc(C)c(C(O)c2ncc(-c3ccccc3C)[nH]2)c(C)c1 (configuration not stated) | -56* | x | -9 | x | x
CCOC(=O)c1ccc(NS(=O)(=O)c2ccc(Cl)nc2)cc1 | x | -3 | x | 1 | -12
Cc1ccc(C(=O)N2[C@@H]3CN(C)C(=O)[C@@]2(C)[C@H]2C(=O)N(Cc4ccccc4)C(=O)[C@@H]32)cc1 | 12 | x | 32* | x | x
CCN(Cc1ccccc1)C(=O)Cn1cc(S(=O)(=O)NC)c(S(=O)(=O)NC)c1 | -52* | 1 | 0 | 3 | -3
CC1Cc2ccccc2N1S(=O)(=O)c1nnc(NC(=O)c2ccccc2Br)s1 (configuration not stated) | x | -4 | -3 | 7 | 7
CC(C)(C)c1ccc(S(=O)(=O)NCCc2ccncc2)cc1 | -8 | -6 | 3 | 5 | -95*
CSc1nnc(N2C(=O)C(O)=C(C(=O)c3ccco3)C2c2ccc(F)cc2)s1 (configuration not stated) | u | 4 | -8 | 128* | 8
CCOC(=O)C1CCCN(S(=O)(=O)Cc2ccccc2Cl)C1 (configuration not stated) | -24 | -8 | -2 | 2 | -31*
FC(F)(F)c1cccc(Nc2nc3nonc3nc2Nc2ccc(Cl)cc2)c1 | x | -5 | -11 | 51* | -48*
CCCCC(CC)CNC(=O)CCCc1nnc2n(CCC)c(=O)c3sccc3n12 (configuration not stated) | x | 1 | 17 | 4 | -5
CC(/C=N/n1c(-c2ccc(Cl)cc2)n[nH]c1=S)=C\c1ccco1 | -15 | 10 | 3 | 1 | 6
CC(C)OC(=O)NC(c1ccccc1)C(Cl)(Cl)Cl (configuration not stated) | -50* | -11 | 4 | 3 | -19
CCC(C(=O)NCCCN(CC)CC)n1ncn2c(cc3occc32)c1=O (configuration not stated) | x | 3 | -6 | 0 | 2
COc1cnc(-c2ccccn2)nc1Oc1ccc(Cl)c2ccccc12 | -94* | x | -7 | x | x
Cc1ccc(CN2CC(N3CCN(CCO)CC3)CS2(=O)=O)cc1 (configuration not stated) | -61* | x | -4 | x | x
O=C(CCN1C(=O)C2C3C=CC(C3)C2C1=O)N1CCN(c2ccccc2Cl)CC1 (configuration not stated) | -80* | -6 | -9 | 5 | 15
COCCN(CCOC)c1ncnc2c1c(-c1ccccc1)cn2-c1ccc(C)c(Cl)c1 | x | -2 | 8 | 0 | -2
CCN(CC)S(=O)(=O)c1ccc(O)c(NC(=O)CN2CCc3ccccc3C2)c1 | 8 | -2 | 1 | 17 | -28
CCc1ccc(NC(=O)c2cc3c(=O)n(Cc4cccs4)ccc3nc2C)cc1 | x | -4 | -17 | 21 | 0

High-throughput results: PubChem, National Center for Advancing Translational Sciences (NCATS)
